Results taken from the supplement of paper PMC3334620.
In all, about 33,000 sequences were measured (“E-score (-0.5 to 0.5)”: median about -0.035, highest 2% from about 0.34 on). The list comes from a sample in which the highest values are over-represented; it also holds similar and randomly drawn sequences.

biological target: T1, Mot3 (UniProt P54785); assay: PBM E-score (8-mer binding enrichment) (E-score (-0.5 to 0.5)); higher = stronger / more preferred TF binding; settings: protein concentration: 200 nM; construct: GST-full length
T1 sequence: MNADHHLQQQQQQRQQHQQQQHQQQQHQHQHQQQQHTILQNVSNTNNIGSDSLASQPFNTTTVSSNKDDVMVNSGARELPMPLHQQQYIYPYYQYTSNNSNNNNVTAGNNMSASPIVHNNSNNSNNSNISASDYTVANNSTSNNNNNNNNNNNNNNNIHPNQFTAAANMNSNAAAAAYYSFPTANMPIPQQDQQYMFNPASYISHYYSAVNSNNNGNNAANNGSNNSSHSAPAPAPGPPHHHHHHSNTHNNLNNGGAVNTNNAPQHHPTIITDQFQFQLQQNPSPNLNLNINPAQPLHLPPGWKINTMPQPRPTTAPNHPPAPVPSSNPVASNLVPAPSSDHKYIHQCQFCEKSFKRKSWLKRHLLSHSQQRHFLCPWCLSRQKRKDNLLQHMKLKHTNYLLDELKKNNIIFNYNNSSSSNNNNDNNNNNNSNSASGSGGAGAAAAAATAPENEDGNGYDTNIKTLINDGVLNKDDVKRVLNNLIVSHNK
Summary of the method: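 Detection of bound protein used fluorescent anti-GST, with scans normalised by masliner. The proteins were GST-tagged yeast transcription factors applied at about 100-200 nM to universal all-10-mer Agilent arrays made double-stranded by primer extension. Each ungapped eight-base word, pooled with its reverse complement, was scored with an E-score from the Universal PBM Analysis Suite.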

Sequence	PBM E-score
AGAGCTAT	0.00577
ACTGTGCC	0.265
ACGGCAAT	0.0994
AGGACACG	0.071
TGGAAAAA	0.0684
ACAACTGG	-0.229
ACACGTGA	0.273
CAGGTAAA	0.383
ACAGGTGA	0.0111
GTCATTCA	-0.067
CACTGTGA	-0.103
AGTGCCTG	0.49
ATAACATG	0.36
TAGGCAAA	0.48
ATACACGA	0.352
ACACGCGG	0.252
GGAAGGCA	0.482
GCTGCAAC	-0.242
ACAGCTGT	-0.0347
AAGTAAAG	0.131
CTACAGGC	0.354
CCTATGTA	0.348
ACGTGTGA	0.184
CTGTGTGA	0.181
AACGTGCG	0.0588

Sequence	PBM E-score
GAACATAA	0.0111
ACACGTGT	0.363
CCTACTTC	-0.0137
ACAAAGCC	0.0921
TCCCCCCA	-0.354
ATTACAAG	0.388
CTGTAGAA	0.191
ATTACATC	0.356
TCGACTAA	-0.0673
CGCTCAGA	0.0235
AGATTACC	0.157
ACACAAGT	0.164
TATTAACA	0.359
ATCAGGCA	0.481
AGTACCAA	0.013
ACACCTGT	0.193
GGGTACCA	-0.0217
ATGTAACC	0.166
AACACGAA	0.33
CTACACAC	0.333
CAGAGGCA	0.299
GGGCCCAC	-0.255
TTCGGCAA	0.0952
CTGAGGCA	0.257
CGCGCTGC	-0.0871

Sequence	PBM E-score
AAACCCCT	0.0363
GCGTGTTA	0.393
ATGGCGAC	-0.254
CCTGTGTC	0.194
ACAACGGG	0.07
TGTTAACA	0.361
AATCTATG	-0.00189
AACGTGCC	0.397
CCATCAGG	-0.179
TATTACAA	0.297
ACTTGCCG	-0.189
CAAATGTA	0.272
ACAACATA	0.307
CAAGGCCG	-0.0783
AGTGTAAT	0.308
TGTAAACA	0.387
AGCCTGAT	0.183
GGATGTTA	0.172
TACACACA	0.385
ACTGTAAG	0.0605
AGGCACCG	0.491
CGGGCACA	0.0796
CCAGGTAA	0.238
ATTCAATA	0.0942
AGTGTTGA	0.073

Sequence	PBM E-score
AGGCAAAC	0.482
CTCAGGCA	0.462
TCTACTAA	0.0381
GCAGGCGC	0.361
AATGCCTA	0.359
CCCAGGCG	-0.061
ACAGGAAG	0.0333
AGTCCGAT	-0.158
ACTGTGTC	0.112
ATGCCTAA	0.278
ACTATGTC	0.104
AAGGATCA	0.0089
AGAGGCAG	-0.133
GCGTAAAA	0.314
AAAAGGCT	0.0632
GGTACCCA	0.00798
ATGGGCAC	0.333
CTCCAAAA	-0.179
GTGGGTAA	-0.0112
CCTACACG	0.336
AGGGTCTA	-0.153
AGGTACAT	0.367
ATGGAGGA	0.0248
CCGGGGTC	-0.135
AGGGATCC	-0.223

Sequence	PBM E-score
CAGGAGGG	-0.159
CAATGTAA	0.34
ATCTACAG	0.0501
TCTGTAAA	0.231
ATCAACTG	-0.0772
CTGCTGCA	-0.0263
AATTACAA	0.362
AACCGTAG	-0.229
CTCAAGCC	-0.236
CTAGTTTC	-0.178
TAACGCAA	0.2
CCGAGGCA	0.308
GGCCTAAA	0.0327
CACACGTA	0.208
CGGAACGA	0.0162
AAAGTGTC	0.0356
CGTGCTAG	-0.0215
GATGTATA	0.195
GACGTGTA	0.318
CCTGTAAA	0.335
GATAGGAA	0.197
GCGAGGCA	0.148
CGCAGGCG	0.17
GCGTAACA	0.196
CTCTAACA	0.0488

Sequence	PBM E-score
CTCTTTAC	0.177
AGGCCTCC	-0.166
CCCTTTAC	0.15
AAACTTCG	0.0118
CGCTCCTC	-0.269
TGAGGGCA	-0.0148
CAGAAAAC	0.152
AACATGAA	0.305
CAAAGGCG	0.233
GGGAAATA	0.0874
GTGCGTAA	0.356
CAAGGCCC	0.0163
CCGTTCTA	0.17
AAACTGCA	-0.0533
AAATACCC	-0.0215
ACATTACT	0.218
GTGCCTTA	0.49
CGGCACCA	-0.159
CTTACATC	0.163
CTAACATA	0.156
TCAGGTAA	0.324
GTCTGTAA	0.149
CGGGAAAC	-0.0422
ATAGGTAG	0.109
GCTGTATA	0.145

Sequence	PBM E-score
GCTAAATA	0.0782
AGGCACAT	0.49
AAAAGGTC	-0.161
CAATGGAC	-0.189
TCAGGAGA	-0.0813
CGGGGCTA	-0.291
GTAAGGCA	0.464
GAGGGAAA	-0.199
CTTGGATA	-0.039
GTCGTGTA	0.376
CAGGAACA	0.449
ACATCGGG	-0.13
ATAGGATA	0.00177
AGGAACAC	0.404
ACACGCTG	0.256
ATGTAATA	0.405
CCAACTCC	-0.135
GACAGCCA	-0.186
AGGAGGCA	0.382
ACAATTCC	-0.0244
ATTACAAA	0.347
ATCCTTAA	0.00499
CCTCTGAC	-0.145
